Laboratory results reported in PubChem BioAssay (Tox21).
Values joined by “and” are separate entries in the source; they are usually repeats but may differ in a detail not shown here. Identical values can stand only once. Records with an inconclusive call do not appear. More than one record can exist for a structure, and the calls need not agree. Active and inactive are the calls of the source. Unless noted, the call rests on the fitted dose curve; in most records, active means well fitted curve in the direction sought with a large enough effect in the repeat runs; inconclusive means weak or mixed curves; inactive means no such curve, though single readings can be large; an effect the other way counts as inactive or inconclusive.

What was measured:
[1] = qHTS assay to identify small molecule agonists of the hypoxia (HIF-1) signaling pathway - cell viability counter screen (AID 1224844; calls by dose curve; further: nearly all actives have a fitted effect of over 50% in size; further: potency means the concentration at half of the fitted maximal effect)
Procedure, shortened: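 ME-180 HRE-bla cells, 2,000/well, 0.5% dialyzed FBS; 5 hr settle, 17 hr compound at 37C/5% CO2; CCF4-AM reporter read first, then CellTiter-Glo luminescence after 30 min RT.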

[2] = qHTS assay to identify small molecule agonists of H2AX (AID 1224845; active means well fitted activation curve with a large enough effect in the signal ratio in the repeat runs, not every such curve was filed as active; the % refers to the signal ratio)
Procedure, shortened: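 Wild-type CHO-K1 cells, plated overnight, exposed 3hr at 37C to 15 concentrations (0.76% DMSO final). Lysed, then HTRF anti-pH2AX (S139) cryptate and anti-H2AX-d2 antibodies, 24 hr room temperature; 665/620 nm emission read.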

[3] = qHTS assay to identify small molecule agonists of H2AX - cell viability counter screen (AID 1224847; calls by dose curve; further: nearly all actives have a fitted effect of over 30% in size; further: potency means the concentration at half of the fitted maximal effect)
Procedure, shortened: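 Cells plated first: CHO-K1, 1000 per well in 10% FBS medium, incubated overnight at 37C. Then 15-point compound titration added (final DMSO 0.76%) for 3 hr. Finally CellTiter-Glo added and luminescence read.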

[4] = qHTS RealTime-Glo MT Cell Viability Assay in HepG2 cells - 24 hour (AID 1224867); further: nearly all actives have a fitted effect of over 50% in size
Procedure, shortened: (§1)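 qHTS, HepG2, 600 cells/well, RealTime-Glo (NanoLuc + prosubstrate) added with cells; 5 h preincubation; DMSO compound addition; 37 C; luminescence at 0/8/16/24/32/40 h.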

[5] = qHTS RealTime-Glo MT Cell Viability Assay in HEK293 cells - 32 hour (AID 1224868); further: nearly all actives have a fitted effect of over 50% in size; further: potency means the concentration at half of the fitted maximal effect
Procedure, shortened: (§2)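 Assay medium contained NanoLuc luciferase plus cell-permeant prosubstrate, added with HEK293 cells at 600 cells/well. After 5 h at 37 C/5% CO2 compounds were added; plates stayed at 37 C for 40 h with serial luminescence reads.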

[6] = A CellTox Green Cytotoxicity Assay to monitor cytotoxicity in HEK293 cells - 0 hour (AID 1224869); further: nearly all actives have a fitted effect of over 50% in size; further: potency means the concentration at half of the fitted maximal effect
Procedure, shortened: (§3)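 Nonlytic real-time cytotoxicity: HEK293 + CellTox Green reagent plated, 5 h preincubation, pintool compound addition (23 nL in DMSO), 37 C for 40 h, fluorescence measured at successive time points.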

[7] = qHTS RealTime-Glo MT Cell Viability Assay in HepG2 cells - 40 hour (AID 1224870); further: nearly all actives have a fitted effect of over 50% in size
Procedure, shortened: (§4)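 HepG2 cells (600/well) mixed with RealTime-Glo MT reagent, settled 5 h at 37 C/5% CO2 before compound addition. Nonlytic NanoLuc luminescence from viable-cell prosubstrate reduction read repeatedly during 40 h treatment at 37 C.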

[8] = A CellTox Green Cytotoxicity Assay to monitor cytotoxicity in HEK293 cells - 40 hour (AID 1224871); further: nearly all actives have a fitted effect of over 45% in size; further: potency means the concentration at half of the fitted maximal effect
Procedure, shortened: as §3

[9] = qHTS RealTime-Glo MT Cell Viability Assay in HEK293 cells - 16 hour (AID 1224872); further: nearly all actives have a fitted effect of over 50% in size; further: potency means the concentration at half of the fitted maximal effect
Procedure, shortened: as §2

[10] = qHTS RealTime-Glo MT Cell Viability Assay in HepG2 cells - 8 hour (AID 1224873); further: nearly all actives have a fitted effect of over 55% in size
Procedure, shortened: as §4

[11] = qHTS RealTime-Glo MT Cell Viability Assay in HEK293 cells - 40 hour (AID 1224874); details: RealTime-Glo luminescence; max response: stronger effect = lower value; further: nearly all actives have a fitted effect of over 50% in size; further: potency means the concentration at half of the fitted maximal effect
Procedure, shortened: (§5)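 Cells were seeded together with NanoLuc luciferase and a prosubstrate that viable cells reduce to a luciferase substrate. After a 5 h incubation at 37 C/5% CO2, compounds were added and luminescence was measured repeatedly during 40 h of treatment.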

[12] = A CellTox Green Cytotoxicity Assay to monitor cytotoxicity in HepG2 cells - 16 hour (AID 1224876); further: nearly all actives have a fitted effect of over 45% in size; further: potency means the concentration at half of the fitted maximal effect
Procedure, shortened: (§6)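 Read-out is fluorescence of a cyanine dye excluded from live cells that stains DNA of dead HepG2 cells, with signal proportional to cytotoxicity. Plates were read at 0, 8, 16, 24, 32 and 40 h after compound addition.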

[13] = qHTS RealTime-Glo MT Cell Viability Assay in HepG2 cells - 32 hour (AID 1224877); further: nearly all actives have a fitted effect of over 55% in size
Procedure, shortened: as §1

[14] = A CellTox Green Cytotoxicity Assay to monitor cytotoxicity in HepG2 cells - 24 hour (AID 1224878); further: nearly all actives have a fitted effect of over 45% in size; further: potency means the concentration at half of the fitted maximal effect
Procedure, shortened: as §6

[15] = A CellTox Green Cytotoxicity Assay to monitor cytotoxicity in HepG2 cells - 40 hour (AID 1224879); further: nearly all actives have a fitted effect of over 40% in size; further: potency means the concentration at half of the fitted maximal effect
Procedure, shortened: as §6

[16] = qHTS RealTime-Glo MT Cell Viability Assay in HEK293 cells - 0 hour (AID 1224880); further: top concentration of the series differs between compounds; nearly all actives have a fitted effect of over 45% in size
Procedure, shortened: as §5

[17] = qHTS assay to identify small molecule antagonists of the estrogen related receptor (ERR) signaling pathway from Tox21 library (AID 1224848); further: nearly all actives have a fitted effect of over 50% in size; further: potency means the concentration at half of the fitted maximal effect
Procedure, shortened: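 Luminescent reporter read-out (ONE-Glo) from NTP's ERR cell line after 18 h treatment at 37 C with DMSO-dissolved Tox21 compounds; cells pre-plated 6 h beforehand at 2,000 per well.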

[18] = qHTS assay to identify small molecule agonists of the estrogen related receptor (ERR) signaling pathway from Tox21 library (AID 1224849; calls by dose curve; further: nearly all actives have a fitted effect of over 15% in size); details: ERR reporter cell line, ONE-Glo luciferase, 18 h
Procedure, shortened: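 ERR cells, 6 h pre-incubation 37 C/5% CO2; cpd in DMSO pinned; 18 h 37 C; ONE-Glo added, 30 min RT; luminescence read. Agonist mode, qHTS.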

[19] = A CellTox Green Cytotoxicity Assay to monitor cytotoxicity in HEK293 cells - 24 hour (AID 1224875); further: nearly all actives have a fitted effect of over 45% in size
Procedure, shortened: as §3
On the % scale 0 is the no-effect control and ±100 the full control effect.

OC[P+](CO)(CO)CO
44.2 µM (active) and inactive: Potency [1]
inactive: Potency [2] | Potency [3] | Potency [4] | Potency [5] | Potency [6] | Potency [7] | Potency [8] | Potency [9] | Potency [10] | max response [11] 5.15% and -10.7% | Potency [12] | Potency [13] | Potency [14] | Potency [15] | outcome [16]

Cc1nnc(-c2ccccc2)c(=O)n1N
inactive: Potency [1] | Potency [2] | Potency [3] | Potency [4] | Potency [5] | Potency [6] | Potency [7] | Potency [8] | Potency [9] | Potency [10] | max response [11] -13.2% | Potency [12] | Potency [13] | Potency [14] | Potency [15] | outcome [16]

CCC1(C2=NCCN2)Cc2ccccc2O1 (centres undefined)
inactive: Potency [1] | Potency [2] | Potency [3] | Potency [17] | activity change, positive = activation ([18]; at 42.5 µM (top of the series)) 5.71% | Potency [4] | Potency [5] | Potency [6] | Potency [7] | Potency [8] | Potency [9] | Potency [10] | max response [11] 7.14% | Potency [12] | Potency [13] | Potency [14] | Potency [15] | outcome [16]

C=C(Cl)Cl
inactive: Potency [1] | Potency [2] | Potency [3] | Potency [17] | activity change, positive = activation ([18]; at 92.4 µM (top of the series)) -0.979% | Potency [4] | Potency [5] | Potency [6] | Potency [7] | Potency [8] | Potency [9] | Potency [10] | max response [11] 8.47% | Potency [12] | Potency [13] | Potency [14] | Potency [15] | outcome [16]

CC(Cl)C(=O)O (centres undefined)
inactive: Potency [1] | Potency [2] | Potency [3] | Potency [4] | Potency [5] | Potency [6] | Potency [7] | Potency [8] | Potency [9] | Potency [10] | max response [11] 19.1% | Potency [19] | Potency [12] | Potency [13] | Potency [14] | Potency [15] | outcome [16]

O=C(N[C@H]1CN2CCC1CC2)c1ccc2c(c1)OCCO2
inactive: Potency [1] | Potency [2] | Potency [3] | Potency [17] | activity change, positive = activation ([18]; at 92.4 µM (top of the series)) 0.537% | Potency [4] | Potency [5] | Potency [6] | Potency [7] | Potency [8] | Potency [9] | Potency [10] | max response [11] 0.421% | Potency [19] | Potency [12] | Potency [13] | Potency [14] | Potency [15] | outcome [16]

C1CS1
inactive: Potency [1] | Potency [2] | Potency [3] | Potency [17] | activity change, positive = activation ([18]; at 92.4 µM (top of the series)) -0.221% | Potency [4] | Potency [5] | Potency [6] | Potency [7] | Potency [8] | Potency [9] | Potency [10] | max response [11] 12% | Potency [19] | Potency [12] | Potency [13] | Potency [14] | Potency [15] | outcome [16]

COC1=CC(=O)O[C@@H](/C=C/c2ccc3c(c2)OCO3)C1
inactive: Potency [1] | Potency [2] | Potency [3] | activity change, positive = activation ([18]; at 92.4 µM (top of the series)) -47.8% | Potency [4] | Potency [5] | Potency [6] | Potency [7] | Potency [8] | Potency [9] | Potency [10] | Potency [19] | Potency [12] | Potency [13] | Potency [14] | outcome [16]
active: Potency [17] 20.8 µM

Nc1ccccc1C(=O)OCCc1ccccc1
active: Potency [3] 101 µM and 89.8 µM | activity change, positive = activation ([18]; at 92.4 µM (top of the series)) 18.1% and 10.8% | Potency [5] 24.5 µM | Potency [8] 21.9 µM | Potency [9] 24.5 µM | Potency [11] 24.5 µM | Potency [12] 21.9 µM | Potency [14] 21.9 µM | Potency [15] 21.9 µM
inactive and 43.6 µM (active): Potency [6]
inactive: Potency [1] | Potency [2] | Potency [17] | Potency [4] | Potency [7] | Potency [10] | Potency [13] | outcome [16]

CC(O)CN1CCN(CC(=O)[O-])CCN(CC(=O)[O-])CCN(CC(=O)[O-])CC1.[Gd+3] (centres undefined)
inactive: Potency [1] | Potency [2] | Potency [3] | Potency [4] | Potency [5] | Potency [6] | Potency [7] | Potency [8] | Potency [9] | Potency [10] | max response [11] 3.85% | Potency [19] | Potency [12] | Potency [13] | Potency [14] | Potency [15] | outcome [16]

Clc1ccccc1
inactive: Potency [1] | Potency [2] | Potency [3] | activity change, positive = activation ([18]; at 92.4 µM (top of the series)) 5.28% | Potency [4] | Potency [5] | Potency [6] | Potency [7] | Potency [8] | Potency [9] | Potency [10] | max response [11] -1.5% | Potency [19] | Potency [12] | Potency [13] | Potency [14] | outcome [16]

O=[N+]([O-])c1cc(Cl)c(Cl)cc1Cl
inactive: Potency [1] | Potency [2] | Potency [3] | Potency [17] | activity change, positive = activation ([18]; at 92.4 µM (top of the series)) 0.191% | Potency [4] | Potency [5] | Potency [6] | Potency [7] | Potency [9] | Potency [10] | max response [11] 2.2% | Potency [12] | Potency [13] | Potency [14] | Potency [15] | outcome [16]
